Compound activity (PubChem BioAssay)
Compounds with a hit are over-represented: about 7.8% of the library has one in this group of screens.
HCMV antiviral: blocks human cytomegalovirus replication. activity change, negative = inhibition, % at 57.5 µM. 4.5% of 410,000 active. HFF cells, HCMV-luciferase reporter, 72 h; stronger effect = lower value; in the data active = activity change below about -60%; inconclusive = no clear call, values can overlap the other calls; inactive = above about -39%
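Screen run at 2 compound doses on HFFs infected with reporter HCMV, MOI 1 PFU/cell. Luciferase activity from cell lysates at 72 h post infection gave inhibition relative to buffer-only and Salinomycin wells.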
VACV mCherry inh: inhibitors of vaccinia virus infection (mCherry reporter signal). Vaccinia virus mCherry reporter infection, fluorescence. Potency, µM (top dose mostly 36.5 µM), most hits filed as inhibitors. 0.63% of 310,000 active. AID 720579; calls by dose curve; tested in A549 cells; note: nearly all actives have a fitted effect of over 35% in size
VACV Venus inh: inhibitors of vaccinia virus (Venus reporter); 0.46% of 330,000 active; Potency, µM (titrated, usually from 36.5 µM), most hits filed as inhibitors; Vaccinia virus Venus reporter expression, fluorescence; calls by dose curve; tested in A549 cells; note: nearly all actives have a fitted effect of over 30% in size
MARV entry inh: inhibitors of Marburg virus binding or cell entry; Marburg virus pseudotyped entry inhibition, cell reporter; Potency, µM (doses to about 37.8 µM), most hits filed as inhibitors; 1.8% of 300,000 active; AID 540276; calls by dose curve; tested in HEK293 cells
HCV inh: blocks hepatitis C virus; Huh7.5.1 HCVcc-Cre infection, luciferase reporter, 44 h; Potency, µM (titrated, usually from 41.8 µM), usual class: inhibitors; 3.4% of 340,000 active; AID 651820; active = well fitted inhibition curve with a large enough effect; inconclusive = small, poorly fitted or top-dose-only effect, or another doubt; inactive = no such curve, though single readings can be large or run the other way
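1,000 cells/well; 4 h culture; + compound; + HCVcc-Cre (~0.5 moi); 44 h; luciferase substrate, RT 15 min; read 15 sec.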
Lassa entry inh: inhibitors of Lassa virus binding or cell entry; 1.2% of 300,000 active; AID 540256; Potency, µM (doses to about 37.9 µM), actives largely listed as inhibitors; Lassa virus pseudotype entry inhibition, cell reporter; calls by dose curve; tested in HEK293 cells; note: nearly all actives have a fitted effect of over 50% in size
A number is an active result; . = inactive; ? = inconclusive; / = no result given; [ ] = another dose, or the depositor's remark.

SMILES	HCMV antiviral	VACV mCherry inh	VACV Venus inh	MARV entry inh	HCV inh	Lassa entry inh
CC1=CC(C)(C)Nc2ccc(OS(=O)(=O)c3ccc(C)cc3)cc21	.	/	/	.	?	.
CC(C)CC(N)c1csc(Nc2ncccn2)n1 (centres undefined)	.	7.9µM	?	/	/	/
CCCCCCOC(=O)C(C#N)c1nc2ccccc2nc1N1CCOCC1 (centres undefined)	.	/	/	.	.	.
COc1cccc(NC(=O)Cn2c(=O)n(Cc3ccc(C(=O)NCc4ccc(C)cc4)cc3)c(=O)c3ccccc32)c1	.	.	.	?	/	?
Cc1cc(-c2ccccc2)nc2cc(C(=O)Nc3ccc(Cl)c(Cl)c3)nn12	.	.	.	/	/	.
Cc1ccc(S(=O)(=O)N2C[C@@H]3[C@H]4CC[C@H](C4)[C@@H]3[C@@H](C)[C@@H]2c2cn(Cc3ccccc3)c3ncccc23)cc1	?	.	.	/	.	/
COc1ccc(/C=C(/C#N)C(=O)Nc2cccc([N+](=O)[O-])c2)cc1C(=O)O	-101.8	.	.	.	?	.
Cc1ccc(-n2c(SCC(=O)Nc3c(C)cccc3C)nc(O)c(C)c2=O)cc1	.	.	.	.	/	?
COc1ccc2nc3cc(Cl)ccc3c(C#N)c2c1	.	.	.	.	.	.
Cc1ccc(Cn2cnc3ccccc32)cc1C	-63	.	.	.	?	.
CCn1cc(C2=NCCO2)c2ccccc21	.	10µM	?	.	?	/
NC(=S)N=Nc1c(O)[nH]c2ccccc12	.	13µM	?	.	.	?
C#CCN1C(=O)CC[C@@H](S(=O)(=O)c2ccccc2)[C@@H]1c1ccccc1	.	/	/	/	/	/
N=C1S/C(=C\c2ccccc2F)C(=O)N1c1ccc(F)cc1	.	/	/	.	.	.
c1ccc(C(c2ccccc2)N2CCN(c3nc4ccccc4n4cnnc34)CC2)cc1	-99.1	.	.	?	?	?
CCCCC(=O)Nc1ccc(C)c(S(=O)(=O)N2CCCCCC2)c1	.	.	.	?	?	?
CC(C)Cn1c(N)c(C(=O)COC(=O)/C=C/c2cccs2)c(=O)n(C)c1=O	-73	.	.	?	4µM	?
CCCCc1ccc(C(=O)Nc2ccc3nc(N(CC)CC)cc(C)c3c2)cc1	-61	.	.	?	/	.
CCn1c(=N)n(CCOc2ccc(Br)cc2)c2ccccc21	-101	.[7.34 µM]	.[7.34 µM]	/	/	.
CCOc1ccc(C(=O)Nc2cc(-c3nc4cc(OC)ccc4o3)ccc2C)cc1[N+](=O)[O-]	.	.	.	?	/	.
CNC(=O)CSc1ncnc2c1cnn2-c1ccccc1	.	.	.	.	.	.
C=CCN1C(c2ccc(OCC)cc2)=CS/C1=C(\C#N)c1nnc2n1CCCCC2	-60	.	.	?	?	?
Fc1ccc(-c2csc(=Nc3cccc(C(F)(F)F)c3)n2Cc2ccc3c(c2)OCO3)cc1	.	.	.	.	/	.
CCOC(=O)c1ccccc1NC(=O)Cc1c(C(=O)O)c(C)cn1C	.	.	.	/	/	?
Cc1c(Cl)cccc1NC(c1ccc(F)cc1)c1nnc(-c2ccccc2)o1 (centres undefined)	.	.	.	/	/	.
SMILES	HCMV antiviral	VACV mCherry inh	VACV Venus inh	MARV entry inh	HCV inh	Lassa entry inh
C=CC[C@H](CC(=O)N(CCO)Cc1ccccc1)C(=O)N[C@H](COC(=O)[C@@H](CC=C)CC(=O)OC(C)(C)C)Cc1ccccc1	.	.	?	/	?	/
CCCNC(=O)C1CCN(S(=O)(=O)c2ccc3c(c2)CCCN3C(C)=O)CC1	.	.	.	/	/	.
CCC(=O)Nc1ccc2c(c1)Cc1cc([N+](=O)[O-])ccc1-2	-86.2	.	.	.	.	?
COc1cccc(C(C)(O)c2nc(-c3ccc(OC)nc3)cs2)c1 (centres undefined)	-62	.	.	/	/	/
COc1ccc(-c2cn3cccnc3n2)cc1NC(=O)Cc1ccccc1	?	.	.	/	/	.
O=[N+]([O-])c1ccc(N2CCN(C(=S)NCc3ccc(Cl)cc3)CC2)cc1	-90	.	?	/	11µM	/
Cc1onc(-c2c(Cl)cccc2Cl)c1C(=O)NC1CCCCC1	.	.	.	?	13µM	?
CCn1nc(C)c(CNC(=O)c2cc(COc3ccc(C)nc3)on2)c1C	.	.	.	?	11µM	?
COc1ccc(C2C(C#N)=C(N)Oc3cc(O)ccc32)cc1OC (centres undefined)	.	/	.	?	.	.
Cc1ccc(O)c(C(=O)c2cc(C#N)c3nc4ccccc4n3c2)c1	.	?	.	.	5µM	.
C[C@H](CO)N1C[C@H](C)[C@@H](CN(C)Cc2ccc(Cl)c(Cl)c2)Oc2c(NC(=O)Cc3ccccc3)cccc2C1=O	.	5.62µM	?	/	.	/
Cc1cccc(NC(=O)CSc2nnc(CNC(=O)c3ccc(S(=O)(=O)N(C)C)cc3)n2-c2ccccc2)c1	.	.	.	?	?	?
O=C(NNc1c2ccccc2nc2ccccc12)c1ccc(O)cc1	?	/	/	5.8µM	10µM	?
O=C(NCc1ccc(Cl)cc1)C1CCCN(c2ncnc3onc(-c4ccc(F)cc4)c23)C1 (centres undefined)	.	.	.	/	/	.
C[C@H](NC(=O)c1nc[nH]c1C(=O)NCCCCCNC(=O)OC(C)(C)C)C(=O)OC(C)(C)C	?	.	.	/	11µM	/
N#Cc1c(NC(=O)CSc2ncc(-c3ccccc3)n2CC2CCCO2)sc2c1CCCC2 (centres undefined)	-62	/	/	5.2µM	11µM	7.3µM
O=C(NC(=S)N(CCc1ccccc1)CCc1ccccc1)c1ccco1	.	.	.	?	.	8.9µM
COc1ccccc1Nc1nc(N)nc(CN2CCCCC2)n1	.	.	.	.	.	.
Cc1c(C(=O)NCCCN2CCCC2=O)cnn1-c1ncc2c(n1)-c1ccccc1CC2	/	?	.	/	/	/
CCN(CC)c1ccc(/C=C(\C#N)C(=O)NCc2ccco2)cc1	?	/	/	/	.	/
CC(C)(C)C1CCC(CN2C(Nc3ccccc3)=NC[C@@H]2Cc2ccccc2)CC1 (some centres undefined)	-76	?	?	/	?	/
CCOc1ccc(/C=C/C(=O)Nc2sc3c(c2C(=O)OC)C(C(=O)OC)CC3)cc1 (centres undefined)	.	.[7.34 µM]	.[7.34 µM]	/	/	?
Cc1ccc(C)c(CN2C(=O)c3ccccc3Sc3ccc(C(=O)N4CCC5(CC4)OCCO5)cc32)c1	-71.8	.	.	/	/	?
Oc1[nH]c2ccccc2c1N=Nc1c(F)c(F)c(Cl)c(F)c1F	-97	/	/	/	.	/
CC(=O)c1sc(NC(=O)C=C(C)C)nc1C	-69.3	/	/	.	.	.
SMILES	HCMV antiviral	VACV mCherry inh	VACV Venus inh	MARV entry inh	HCV inh	Lassa entry inh
COc1ccc(/C=C2\C(=O)c3ccccc3OC2c2ccccc2)cc1 (centres undefined)	.	/	/	/	.	/
Cc1cccc(Nc2nc(N)c([N+](=O)[O-])c(N3CCOCC3)n2)c1	.	?	.	5.62µM	.	.
Cc1nc(-c2ccc(C)c(N3CCN(C(=O)Nc4ccccc4C(F)(F)F)CC3)c2)no1	.	.	.	/	/	.
N=c1ccn(Cc2ccc(Cl)cc2)cc1	-93	/	?	?	1.1µM	?
O=C(CN1CCN(c2cccc(Cl)c2)CC1)NCc1ccccc1	.	/	/	/	.	/
COC(=O)c1cc(O)cc(OC)c1Oc1cc(C)cc(O)c1C(=O)O	-106	?	?	/	.	/
Cc1ccc(NC(=O)c2ccc(N/N=C/c3cccc(O)c3)c([N+](=O)[O-])c2)cc1	-87	.	?	?	?	?
